In PubChem BioAssay (Tox21):
The source made the active and inactive calls. Entries that show only a call come without a potency. Unless noted, calls follow the shape of the full dose curve.

molecular target: Thyrotropin-releasing hormone receptor (Homo sapiens) (UniProt P34981); assay: qHTS assay to identify small molecule antagonists of the thyrotropin-releasing hormone receptor (TRHR) signaling pathway (AID 1346877; active = well fitted inhibition curve with a large enough effect in the repeat runs, not every such curve was filed as active); details: TRHR-HEK293, TRH-induced calcium fluorescence, antagonist mode; series mostly up to 51.3 µM
Sequence (P34981 whole entry, looked up): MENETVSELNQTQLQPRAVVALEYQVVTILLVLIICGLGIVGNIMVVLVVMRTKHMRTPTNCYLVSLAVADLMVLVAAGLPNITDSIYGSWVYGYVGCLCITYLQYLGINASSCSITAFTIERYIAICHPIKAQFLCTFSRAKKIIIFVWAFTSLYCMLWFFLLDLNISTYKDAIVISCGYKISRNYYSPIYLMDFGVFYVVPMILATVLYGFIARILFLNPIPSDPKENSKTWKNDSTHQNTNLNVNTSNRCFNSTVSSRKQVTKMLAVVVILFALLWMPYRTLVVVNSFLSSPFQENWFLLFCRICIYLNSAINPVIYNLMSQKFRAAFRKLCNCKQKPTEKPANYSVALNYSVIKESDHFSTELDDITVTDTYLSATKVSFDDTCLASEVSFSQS
Outline: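 In this cell-based calcium flux format, HEK293 cells expressing TRHR received test compound for 5 min before the agonist TRH (1 nM final). Dye loading lasted 2 h at 37 °C.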

SMILES | outcome
CS(=O)(=O)Nc1ccc([N+](=O)[O-])cc1Oc1ccccc1 | inactive
OC1CCCC1 | inactive
NS(=O)(=O)c1cc2c(cc1Cl)NC=NS2(=O)=O | inactive
Nc1c(S(=O)(=O)O)cc(Br)c2c1C(=O)c1ccccc1C2=O | inactive
OCCOCCOCCOCCO | inactive
CC(C)(N=C=O)c1cccc(C(C)(C)N=C=O)c1 | inactive
CCOC(=O)/C=C\C(=O)OCC | inactive
C=C(C)C(=O)OCCC[Si](OC)(OC)OC | inactive
ClC1=C(Cl)C(Cl)(Cl)C(Cl)=C1Cl | inactive
Cc1cc(=O)[nH]c(C(C)C)n1 | inactive
CCCCCC/C=C/CCCCCCCC(=O)O | inactive
CC(C)Cc1ccccc1 | inactive
Cc1ccc(C)c(C)c1 | inactive
Oc1ccc(OCc2ccccc2)cc1 | inactive
C[C@@H]1O[C@@H](OC[C@H]2O[C@@H](Oc3c(-c4ccc(O)c(O)c4)oc4cc(O)cc(O)c4c3=O)[C@H](O)[C@@H](O)[C@@H]2O)[C@H](O)[C@H](O)[C@H]1O | inactive
O=S(=O)(O)CCS | inactive
CC1=CC[C@H]2C[C@@H]1C2(C)C | inactive
O=[N+]([O-])c1cccc(Cl)c1 | inactive
C=C(C)C(=O)OCCCCCCCCCCCC | inactive
CNC[C@H](O)[C@@H](O)[C@H](O)[C@H](O)CO | inactive
C=C(C#N)C(=O)OCC | inactive
CC(C)(CO)COC(=O)C(C)(C)CO | inactive

molecular target: Thyrotropin-releasing hormone receptor (Homo sapiens) (UniProt P34981); assay: qHTS assay to identify small molecule agonists of the thyrotropin-releasing hormone receptor (TRHR) signaling pathway (AID 1346891); details: TRHR-HEK293 calcium fluorescence, agonist mode; series mostly up to 57.6 µM
Outline: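 Compounds were tested as agonists at 15 concentrations, in triplicate, on TRHR-Hek293 cells; calcium-sensitive dye fluorescence was recorded for 3 min following addition.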

SMILES | Potency
CN(C)c1cccc(O)c1 | inactive
CS(=O)(=O)Nc1ccc([N+](=O)[O-])cc1Oc1ccccc1 | inactive
CCCCCCCCC | inactive
OC1CCCC1 | inactive
NS(=O)(=O)c1cc2c(cc1Cl)NC=NS2(=O)=O | inactive
OCCOCCOCCOCCO | inactive
CC(C)(N=C=O)c1cccc(C(C)(C)N=C=O)c1 | inactive
CCC(C)C=O (centres undefined) | inactive
CCOC(=O)/C=C\C(=O)OCC | inactive
C=C(C)C(=O)OCCC[Si](OC)(OC)OC | inactive
CC(C)(C)C1CCC(O)CC1 (centres undefined) | inactive
ClC1=C(Cl)C(Cl)(Cl)C(Cl)=C1Cl | inactive
Cc1cc(=O)[nH]c(C(C)C)n1 | inactive
CCCCCC/C=C/CCCCCCCC(=O)O | inactive
Cc1ccc(N)c(S(=O)(=O)O)c1 | inactive
CC1Cc2ccccc2N1NC(=O)c1ccc(Cl)c(S(N)(=O)=O)c1 (centres undefined) | inactive
CC1(C)CC(N=C=O)CC(C)(CN=C=O)C1 (centres undefined) | inactive
CC(C)Cc1ccccc1 | inactive
Cc1ccc(C)c(C)c1 | inactive

SMILES | Potency
CCCCCCC(C)(C)S | inactive
Oc1ccc(OCc2ccccc2)cc1 | inactive
O=S(=O)(O)c1cc(S(=O)(=O)O)c2c(N=Nc3ccccc3)c(O)ccc2c1 | inactive
O=C1O[C@H](CO)[C@@H](O)[C@H](O)[C@H]1O | inactive
C[C@@H]1O[C@@H](OC[C@H]2O[C@@H](Oc3c(-c4ccc(O)c(O)c4)oc4cc(O)cc(O)c4c3=O)[C@H](O)[C@@H](O)[C@@H]2O)[C@H](O)[C@H](O)[C@H]1O | inactive
O=S(=O)(O)CCS | inactive
O=C(Oc1ccccc1)c1ccc(O)cc1 | inactive
CC1=CC[C@H]2C[C@@H]1C2(C)C | inactive
O=[N+]([O-])c1cccc(Cl)c1 | inactive
O=C(O)c1cc(-c2ccccc2)nc2ccccc12 | inactive
C=C(C)C(=O)OCCCCCCCCCCCC | inactive
CNC[C@H](O)[C@@H](O)[C@H](O)[C@H](O)CO | inactive
CCCCCCCCCC(=O)O | inactive
CCCCC(CC)COC(C)=O (centres undefined) | inactive
O=[N+]([O-])C(CO)(CO)CO | inactive
CC1=C(/C=C/C(C)=C/C=C/C(C)=C/CO)C(C)(C)CCC1 | inactive
C=C(C#N)C(=O)OCC | inactive
CC(C)(CO)COC(=O)C(C)(C)CO | inactive
